Measured values published in PubChem BioAssay (NCATS).
Records with an inconclusive call do not appear. Activity calls are given as the source filed them. The call rests on the fitted dose curve; in most records, active means well fitted curve in the direction sought with a large enough effect; inconclusive means small, poorly fitted or top-dose-only effect, or another doubt; inactive means no such curve, though single readings can be large; an effect the other way counts as inactive or inconclusive.

How the values were obtained:
[1] = qHTS assay for measurement of the activity of small molecule inhibitors on Zika virus induced Caspase-3 activity in human iPSC derived neural progenitor cells (hNPCs) (AID 1224857); further: nearly all actives have a fitted effect of over 65% in size
How it was run: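 Zika virus (2 FFU/cell) infection of human iPSC-derived NPCs, 6 h, following 1 h compound preincubation. Read-out: Caspase-Glo 3/7 luminescence.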

[2] = qHTS assay for measurement of the activity of small molecule inhibitors on Zika virus induced Caspase-3 activity in human astrocytoma cells (AID 1224859)
How it was run: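 Caspase activation in ZIKV-infected SNB-19 cells (2 FFU/cell, 6 h) measured by Caspase-Glo 3/7 luminescence after 30 min RT; compound pre-incubated 1 h; normalised to uninfected and infected controls.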

[3] = qHTS assay to identify small molecule inhibitors of chordoma cells - UCH-1 (AID 1259355); further: nearly all actives have a fitted effect of over 55% in size
How it was run: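 A 48hr growth-inhibition format: each drug tested at 15 concentrations together with added auranofin, camptothecin, doxorubicin, rubitecan and topotecan, with cell viability quantified as CellTiter-Glo luminescence.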

[4] = qHTS assay to identify small molecule inhibitors of chordoma cells - UCH-2 (AID 1259356); further: series mostly up to about 46 µM

Measured: Potency

Cc1cc2c(OCC(CNC(C)(C)C)OC(=O)c3ccccc3)cccc2[nH]1 (stereo unspecified)
inactive: all assays above

CCCCC(CC)COC(=O)c1ccc(N(C)C)cc1 (stereo unspecified)
inactive: all assays above

COc1cc(C(=S)N2CCOCC2)ccc1O
inactive: all assays above

CCCCC(CC)COC(=O)/C=C/c1ccc(OC)cc1 (stereo unspecified)
inactive: all assays above

O=C(CCN1CCN2CCCC2C1)N1c2ccccc2Sc2ccc(Cl)cc21 (stereo unspecified)
inactive: all assays above

O=C(NC1CCN(CCc2c[nH]c3ccccc23)CC1)c1ccccc1
inactive: all assays above

CC(C(=O)O)c1cccc(Oc2ccccc2)c1 (stereo unspecified)
inactive: all assays above

COc1cc(N)c(Cl)cc1C(=O)NC1CCN(Cc2ccccc2)CC1
inactive: all assays above

Cc1ccc(S(=O)(=O)NC(=O)NC2CCCC2)cc1
inactive: all assays above

CC(=O)Nc1ccc(CC(=O)O)cc1
inactive: all assays above

COc1cc(C(=O)NCc2ccc(OCCN(C)C)cc2)cc(OC)c1OC
inactive: all assays above

CC(C)[N+](C)(C)CC(O)COc1cccc2ccccc12 (stereo unspecified)
inactive: all assays above

COC(=O)C(c1ccccc1Cl)N1CCc2sccc2C1 (stereo unspecified)
inactive: all assays above

CC(=O)Nc1ncc([N+](=O)[O-])s1
inactive: all assays above
